Experimental data as given in the supplement of paper PMC10849652.
Of roughly 7,900 targets only a part is listed; those with a hit were picked by preference. About 0.6% of all pairs of compound and target were hits.

Key:
Test in all cases: log2 fold change, soluble protein after heating vs DMSO (PISA); higher = thermal stabilisation; K562 cells, 10 uM, 30 min; active = over 0.2 and 3.5 SD of the protein, either way, in both replicates (recomputed)
[1] = compound: C1=CC=C(C=C1)[C@H](COC2=CC3=C(C=C2)NC(=O)N3)NC(=O)C4=CC=CN(C4=O)CC5=CC(=C(C=C5)F)F
How it was run: (§1)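 K562 cells at 2×10^6 cells/mL were treated for 30 min with 10 μM compound, and aliquots were heated for 3 min over 48°C-58°C before pooling. Extraction used PBS with 0.5% NP-40 at 4°C, and soluble protein was the supernatant after 21,000xg for 90 min, measured by TMTpro 16plex LC-MS/MS with channel sums equalised. Thermal stability values, relative to control samples and from duplicates, are log2 fold changes.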

[2] = compound: CC1=C(SC2=C1C(=N[C@H](C3=NN=C(N32)C)CC(=O)N)C4=CC=C(C=C4)Cl)C
How it was run: as §1

[3] = compound: CC1=C2C(=CC=C1)N=C(N(C2=O)C3=CC=CC=C3C)CN4C=NC5=C(N=CN=C54)N
How it was run: as §1

[4] = compound: Cc1sc2c(c1C)C(c1ccc(Cl)cc1)=N[C@@H](CC(=O)OC(C)(C)C)c1nnc(C)n1-2
How it was run: as §1

[5] = compound: c1ccc([C@@H]2C[C@H]2NC2CCNCC2)cc1
How it was run: as §1

Measured: log2 fold change

RB1 (UniProt P06400)
Sequence of UniProt P06400 (P06400 whole entry, looked up): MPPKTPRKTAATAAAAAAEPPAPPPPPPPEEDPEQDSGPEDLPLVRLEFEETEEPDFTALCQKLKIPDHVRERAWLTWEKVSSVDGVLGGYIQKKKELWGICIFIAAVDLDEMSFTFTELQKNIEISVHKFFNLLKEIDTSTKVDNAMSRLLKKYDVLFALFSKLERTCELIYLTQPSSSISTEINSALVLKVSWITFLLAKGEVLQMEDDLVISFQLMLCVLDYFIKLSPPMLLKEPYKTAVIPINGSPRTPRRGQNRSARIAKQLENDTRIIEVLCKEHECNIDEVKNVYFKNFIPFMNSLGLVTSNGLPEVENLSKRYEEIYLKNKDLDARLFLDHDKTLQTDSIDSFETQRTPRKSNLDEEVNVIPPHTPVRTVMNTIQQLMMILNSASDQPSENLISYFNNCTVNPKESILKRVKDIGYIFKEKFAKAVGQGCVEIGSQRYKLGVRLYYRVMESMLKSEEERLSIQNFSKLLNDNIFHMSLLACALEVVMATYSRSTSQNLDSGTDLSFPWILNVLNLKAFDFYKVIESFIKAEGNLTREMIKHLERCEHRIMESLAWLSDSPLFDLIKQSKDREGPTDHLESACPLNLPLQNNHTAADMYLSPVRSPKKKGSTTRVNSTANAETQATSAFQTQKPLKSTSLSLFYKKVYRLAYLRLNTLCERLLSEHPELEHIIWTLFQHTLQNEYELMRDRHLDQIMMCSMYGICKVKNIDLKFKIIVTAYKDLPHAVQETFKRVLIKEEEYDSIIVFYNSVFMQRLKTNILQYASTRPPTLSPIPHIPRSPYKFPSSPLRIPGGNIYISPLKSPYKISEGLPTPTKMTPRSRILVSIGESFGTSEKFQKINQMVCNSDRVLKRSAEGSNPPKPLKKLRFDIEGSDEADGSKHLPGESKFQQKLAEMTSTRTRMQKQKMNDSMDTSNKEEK
inactive: [1] -0.038 | [2] 0.064 | [3] 0.048 | [4] 0.011 | [5] 0

RNASEH2A (UniProt O75792)
Sequence of UniProt O75792 (O75792 whole entry, looked up): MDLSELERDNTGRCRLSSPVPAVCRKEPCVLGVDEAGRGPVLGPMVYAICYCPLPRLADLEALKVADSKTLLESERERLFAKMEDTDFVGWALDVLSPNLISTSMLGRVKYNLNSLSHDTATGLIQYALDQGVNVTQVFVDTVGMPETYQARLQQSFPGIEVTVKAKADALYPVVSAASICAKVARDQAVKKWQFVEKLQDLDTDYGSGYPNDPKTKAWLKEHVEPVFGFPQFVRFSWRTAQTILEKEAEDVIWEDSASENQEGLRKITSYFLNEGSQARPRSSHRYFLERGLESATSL
inactive: [1] -0.008 | [2] 0.065 | [3] 0.183 | [4] -0.025 | [5] -0.01

REEP4 (UniProt Q9H6H4)
Sequence of UniProt Q9H6H4 (Q9H6H4 whole entry, looked up): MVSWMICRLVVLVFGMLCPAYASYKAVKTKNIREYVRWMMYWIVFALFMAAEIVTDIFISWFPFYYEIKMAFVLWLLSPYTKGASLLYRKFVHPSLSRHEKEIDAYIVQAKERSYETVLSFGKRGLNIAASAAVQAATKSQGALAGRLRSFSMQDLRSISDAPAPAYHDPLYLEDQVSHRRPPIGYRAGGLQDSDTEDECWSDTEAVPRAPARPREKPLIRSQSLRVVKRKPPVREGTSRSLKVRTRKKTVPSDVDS
inactive: [1] -0.004 | [2] -0.034 | [3] -0.023 | [4] 0.081 | [5] 0.003

RARS (UniProt P54136)
Sequence of UniProt P54136 (P54136 whole entry, looked up): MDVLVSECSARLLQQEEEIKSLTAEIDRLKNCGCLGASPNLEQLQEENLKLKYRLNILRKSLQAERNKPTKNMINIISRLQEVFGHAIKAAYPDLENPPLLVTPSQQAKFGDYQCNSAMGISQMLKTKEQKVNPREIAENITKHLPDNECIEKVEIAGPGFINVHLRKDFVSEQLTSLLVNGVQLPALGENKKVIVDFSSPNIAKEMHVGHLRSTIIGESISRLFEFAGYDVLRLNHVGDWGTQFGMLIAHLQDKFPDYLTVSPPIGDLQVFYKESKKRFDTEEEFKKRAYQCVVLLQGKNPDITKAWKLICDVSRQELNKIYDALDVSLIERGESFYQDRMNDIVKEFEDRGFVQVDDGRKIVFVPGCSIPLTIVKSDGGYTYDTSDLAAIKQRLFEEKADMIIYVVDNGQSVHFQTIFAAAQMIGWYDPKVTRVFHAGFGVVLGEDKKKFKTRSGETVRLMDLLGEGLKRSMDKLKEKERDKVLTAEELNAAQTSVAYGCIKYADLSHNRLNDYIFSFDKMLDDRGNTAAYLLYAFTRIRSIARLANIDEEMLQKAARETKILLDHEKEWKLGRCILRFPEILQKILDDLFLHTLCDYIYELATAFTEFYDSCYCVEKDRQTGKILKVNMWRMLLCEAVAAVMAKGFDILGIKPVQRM
inactive: [1] -0.057 | [2] -0.081 | [3] -0.02 | [4] 0.169 | [5] 0.024

RNF41 (UniProt Q9H4P4)
Sequence of UniProt Q9H4P4 (Q9H4P4 whole entry, looked up): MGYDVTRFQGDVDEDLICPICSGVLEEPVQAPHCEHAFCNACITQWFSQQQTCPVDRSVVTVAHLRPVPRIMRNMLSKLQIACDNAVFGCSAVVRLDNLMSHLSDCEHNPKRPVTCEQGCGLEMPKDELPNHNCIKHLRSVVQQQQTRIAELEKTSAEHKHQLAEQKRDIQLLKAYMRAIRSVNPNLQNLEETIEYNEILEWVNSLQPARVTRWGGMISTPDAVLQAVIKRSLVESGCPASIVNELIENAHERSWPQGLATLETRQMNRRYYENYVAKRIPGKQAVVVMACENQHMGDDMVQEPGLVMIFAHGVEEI
inactive: [1] 0.039

RAP1GDS1 isoform 5 (UniProt P52306)
Sequence of UniProt P52306 (P52306 whole entry, looked up): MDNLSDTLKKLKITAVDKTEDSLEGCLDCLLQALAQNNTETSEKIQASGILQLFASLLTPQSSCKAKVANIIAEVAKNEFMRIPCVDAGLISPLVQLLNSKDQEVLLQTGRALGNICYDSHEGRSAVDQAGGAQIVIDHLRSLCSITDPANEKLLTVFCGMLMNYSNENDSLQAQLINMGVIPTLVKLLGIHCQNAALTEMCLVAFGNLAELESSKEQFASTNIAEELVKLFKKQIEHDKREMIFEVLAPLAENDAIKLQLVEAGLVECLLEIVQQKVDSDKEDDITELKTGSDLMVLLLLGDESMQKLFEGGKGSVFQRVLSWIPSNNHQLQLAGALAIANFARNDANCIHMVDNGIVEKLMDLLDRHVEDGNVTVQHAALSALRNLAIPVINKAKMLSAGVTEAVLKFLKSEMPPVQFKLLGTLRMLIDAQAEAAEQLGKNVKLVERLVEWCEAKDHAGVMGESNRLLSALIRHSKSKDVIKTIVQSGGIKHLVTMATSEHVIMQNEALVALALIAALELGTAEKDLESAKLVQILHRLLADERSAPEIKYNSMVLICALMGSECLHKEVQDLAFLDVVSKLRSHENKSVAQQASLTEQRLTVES
inactive: [1] -0.093 | [2] -0.01 | [3] 0.119 | [4] -0.001 | [5] -0.009

SAMSN1 isoform 3 (UniProt Q9NSI8)
Sequence of UniProt Q9NSI8 (Q9NSI8 whole entry, looked up): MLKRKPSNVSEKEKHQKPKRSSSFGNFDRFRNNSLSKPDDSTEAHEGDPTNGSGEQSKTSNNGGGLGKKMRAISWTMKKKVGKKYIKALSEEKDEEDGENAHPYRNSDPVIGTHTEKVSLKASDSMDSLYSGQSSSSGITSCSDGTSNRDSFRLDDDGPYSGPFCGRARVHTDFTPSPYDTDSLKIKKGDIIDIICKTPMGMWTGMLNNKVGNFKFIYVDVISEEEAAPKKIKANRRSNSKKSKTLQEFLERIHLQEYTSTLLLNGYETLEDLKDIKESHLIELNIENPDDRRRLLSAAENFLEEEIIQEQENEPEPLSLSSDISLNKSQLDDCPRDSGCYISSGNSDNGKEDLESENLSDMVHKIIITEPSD
inactive: [1] -0.028 | [2] 0.014 | [3] 0.025 | [4] -0.01 | [5] -0.01

RHOXF2 (UniProt Q9BQY4)
Sequence of UniProt Q9BQY4 (Q9BQY4 whole entry, looked up): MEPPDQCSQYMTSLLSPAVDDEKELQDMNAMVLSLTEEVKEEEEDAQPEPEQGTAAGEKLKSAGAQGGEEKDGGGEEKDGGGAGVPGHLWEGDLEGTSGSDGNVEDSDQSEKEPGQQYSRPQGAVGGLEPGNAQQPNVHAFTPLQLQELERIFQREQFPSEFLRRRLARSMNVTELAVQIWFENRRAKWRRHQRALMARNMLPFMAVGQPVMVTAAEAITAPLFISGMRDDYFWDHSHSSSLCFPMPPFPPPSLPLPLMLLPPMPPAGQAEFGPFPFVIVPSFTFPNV
inactive: [1] 0.004 | [2] -0.031 | [3] 0.024 | [4] 0.012 | [5] 0.057

SIRT2 (UniProt Q8IXJ6)
Sequence of UniProt Q8IXJ6 (Q8IXJ6 whole entry, looked up): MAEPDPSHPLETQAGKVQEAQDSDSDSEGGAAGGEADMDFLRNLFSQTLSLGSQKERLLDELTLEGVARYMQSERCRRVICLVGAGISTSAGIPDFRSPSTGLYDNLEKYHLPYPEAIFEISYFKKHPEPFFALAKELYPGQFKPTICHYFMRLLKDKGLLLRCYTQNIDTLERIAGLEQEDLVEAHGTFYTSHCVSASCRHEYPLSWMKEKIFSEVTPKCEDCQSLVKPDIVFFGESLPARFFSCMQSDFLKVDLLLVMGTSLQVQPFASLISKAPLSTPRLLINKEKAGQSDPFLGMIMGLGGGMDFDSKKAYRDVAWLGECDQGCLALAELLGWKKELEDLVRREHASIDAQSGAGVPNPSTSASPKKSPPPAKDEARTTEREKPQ
inactive: [1] -0.075 | [2] 0.107 | [3] 0.105 | [4] 0.093 | [5] -0.016

RPL38 (UniProt P63173)
inactive: [1] 0.012 | [2] -0.03 | [3] -0.046 | [4] 0.053 | [5] 0.013
